The text below walks through data of PubChem BioAssay (NCI).

Each structure is given as a SMILES string. Compounds without any hit were thinned out: in the full panel of roughly 83,000, 20% have a hit.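 96-well plates, one dose, 48 hours. Percent growth reported; active if below 10.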 A number with no mark means an inactive call. Calls of active or inactive are those of the source.

Test systems include NCI-H23 lung; NCI-H226 lung; NCI-H322M lung; HOP-62 NSCLC; NCI-H460 lung; HOP-92 NSCLC; NCI-H522 lung; A549/ATCC NSCLC; 786-0 renal; COLO 205 colon; DU-145 prostate; K-562 leukemia; MALME-3M melanoma; MDA-MB-231 breast; RXF 393 renal; SF-268 CNS; SF-295 CNS; SF-539 CNS; UACC-257 melanoma; M14 melanoma.
Assay in all cases: NCI-60 one-dose screen, 48 h (100 = growth as untreated, 0 = no growth, -100 = all killed)
Common to all, as to conditions: 10 µM

On to `COc1ccc(/C=C2\CCC3C(CCCC34OCCO4)C2=O)cc1` (stereo not given), for which the growth was 94.2% in the test on NCI-H23 lung; 97.8% with NCI-H226 lung; 79.5% with NCI-H322M lung; 99.3% in the test with HOP-62 NSCLC; 105% in the test on NCI-H460 lung; 92.3% in the test with HOP-92 NSCLC. For the same compound, the growth with NCI-H522 lung was -1.7% (active); in the test on A549/ATCC NSCLC it was 89.7%; in the test on 786-0 renal, 96.2%; with COLO 205 colon it was 94.5%; with DU-145 prostate, 87.6%; with K-562 leukemia it was 39.7%. Moreover, the growth is 70.5% in the test with MALME-3M melanoma; 96% in the test on MDA-MB-231 breast; 96.6% in the test on RXF 393 renal; 97.2% with SF-268 CNS; 107% in the test on SF-295 CNS; 88.8% in the test on SF-539 CNS. Besides, the growth in the test with UACC-257 melanoma was 91%; with M14 melanoma it was 95.6%.
For `COc1ccc2nc(C)cc(Nc3ccc(Cl)cc3)c2c1`, the growth in the test with NCI-H23 lung was 104%; in the test on NCI-H226 lung, 99.9%; in the test with NCI-H322M lung, 95.1%; in the test on HOP-62 NSCLC it was 104%; in the test with NCI-H460 lung, 91.8%; in the test with HOP-92 NSCLC, 156%. Besides, the growth in the test with NCI-H522 lung is 105%; in the test with A549/ATCC NSCLC, 92.2%; in the test on 786-0 renal, 109%; in the test on COLO 205 colon, 107%; with DU-145 prostate, 102%; in the test with K-562 leukemia it was 97.9%. Also, the growth with MALME-3M melanoma was 114%; in the test with MDA-MB-231 breast, 115%; with RXF 393 renal, 118%; in the test with SF-268 CNS, 103%; with SF-295 CNS, 108%; with SF-539 CNS, 104%. Also, the growth in the test on UACC-257 melanoma is 99.4%; in the test with M14 melanoma it was 100%.
In the case of `CCCCCCCOc1cccc(/C=C2/C(=O)N=C3SCCCN32)c1`, the growth in the test with NCI-H23 lung was 70.7%; in the test on NCI-H226 lung, 64.5%; in the test with NCI-H322M lung, 89.1%; in the test with HOP-62 NSCLC, 85.7%; in the test with NCI-H460 lung, 82%; in the test on HOP-92 NSCLC, 62.8%. Also, the growth in the test on NCI-H522 lung was 23.6%; with A549/ATCC NSCLC, 94.9%; in the test on 786-0 renal, 80.4%; in the test on COLO 205 colon it was 81.2%; with DU-145 prostate, 55.7%; in the test with K-562 leukemia, 37%. Moreover, the growth in the test on MALME-3M melanoma is 81.6%; in the test with MDA-MB-231 breast it was 65.8%; in the test with RXF 393 renal it was 83.7%; with SF-268 CNS it was 85%; in the test with SF-295 CNS, 75.1%; in the test on SF-539 CNS, 92.7%. Moreover, the growth with UACC-257 melanoma is 68.4%; with M14 melanoma, 71%.
As to `O=C(O)CCCCSCCCCC(=O)O`, the growth in the test on NCI-H23 lung is 103%; in the test with NCI-H226 lung, 93.4%; in the test with NCI-H322M lung it was 109%; in the test with HOP-62 NSCLC, 95.8%; in the test with NCI-H460 lung it was 113%; in the test with HOP-92 NSCLC, 96.8%. The growth in the test on NCI-H522 lung was 83.3%; with A549/ATCC NSCLC, 90.9%; in the test with 786-0 renal it was 101%; in the test on COLO 205 colon, 113%; with DU-145 prostate it was 120%; in the test with K-562 leukemia, 97.7%. In addition, the growth was 101% in the test with MALME-3M melanoma; 107% in the test on MDA-MB-231 breast; 111% with RXF 393 renal; 107% in the test with SF-268 CNS; 99.6% in the test with SF-295 CNS; 103% with SF-539 CNS. For the same compound, the growth is 89.7% with UACC-257 melanoma and 103% in the test on M14 melanoma.
As for `CNC(=O)c1cc(Oc2ccc(NC(=O)Nc3ccc(Cl)c(OC4CCCCC4)c3)c(F)c2)ccn1`, the growth in the test on NCI-H23 lung was 21.4%; with NCI-H226 lung, 48.4%; with NCI-H322M lung it was 75.8%; in the test on HOP-62 NSCLC, 70.5%; with NCI-H460 lung it was 37.9%; in the test on HOP-92 NSCLC, 36%. The growth was 9.84% (active) in the test with NCI-H522 lung; 26.6% with A549/ATCC NSCLC; 90.4% in the test on 786-0 renal; 33.2% with COLO 205 colon; 65.6% with DU-145 prostate; 17.1% in the test on K-562 leukemia. The growth is 69% with MALME-3M melanoma; 68.7% in the test with MDA-MB-231 breast; 79.4% in the test with RXF 393 renal; 61% with SF-268 CNS; 20.5% with SF-295 CNS; 59.9% in the test on SF-539 CNS. Besides, the growth is 23.3% with UACC-257 melanoma and 40% in the test on M14 melanoma.
On to `Cc1cc(O)c(C2=NN(c3ccc(S(N)(=O)=O)cc3)C(c3ccc(N(C)C)cc3)C2)c(C)c1Cl` (stereo not given), for which the growth with NCI-H23 lung was 79.3%; with NCI-H226 lung it was 88.8%; with NCI-H322M lung, 97.6%; in the test with HOP-62 NSCLC, 107%; in the test with NCI-H460 lung it was 47.1%; with HOP-92 NSCLC, 45.5%. The growth with NCI-H522 lung is 39.7%; in the test on A549/ATCC NSCLC, 40.8%; in the test on 786-0 renal it was 95.6%; in the test with COLO 205 colon it was 76.2%; in the test on DU-145 prostate, 75.2%; with K-562 leukemia it was 25%. For the same compound, the growth in the test with MALME-3M melanoma is 157%; with MDA-MB-231 breast, 103%; in the test with RXF 393 renal, 93.4%; with SF-268 CNS it was 72.1%; in the test with SF-295 CNS, 6.34% (active); in the test with SF-539 CNS, 91.6%. Also, the growth was 97.6% in the test on UACC-257 melanoma and 89.3% in the test with M14 melanoma.
Turning to `CCOC(=O)c1cc(-c2ccccc2)nc(N)n1`, the growth in the test on NCI-H23 lung is 99.5%; in the test with NCI-H226 lung it was 89.5%; with NCI-H322M lung, 99%; in the test with HOP-62 NSCLC, 96.1%; with NCI-H460 lung it was 104%; with HOP-92 NSCLC, 78.1%. Besides, the growth is 95.5% with NCI-H522 lung; 102% in the test on A549/ATCC NSCLC; 108% in the test with 786-0 renal; 114% in the test with COLO 205 colon; 107% in the test on DU-145 prostate; 104% in the test with K-562 leukemia. For the same compound, the growth was 111% with MALME-3M melanoma; 97.4% with MDA-MB-231 breast; 93.7% in the test with RXF 393 renal; 106% with SF-268 CNS; 93.8% in the test on SF-295 CNS; 94.5% in the test with SF-539 CNS. Further, the growth with UACC-257 melanoma is 101%; with M14 melanoma, 108%.
As for `COc1ccc(COC(=O)CC(C)C)cc1`, the growth in the test with NCI-H23 lung is 93.1%; with NCI-H226 lung, 95.1%; in the test with NCI-H322M lung, 101%; in the test with HOP-62 NSCLC, 106%; with NCI-H460 lung, 108%; with HOP-92 NSCLC, 99%. The growth was 79.1% in the test with NCI-H522 lung; 89.5% in the test with A549/ATCC NSCLC; 94.4% with 786-0 renal; 109% with COLO 205 colon; 107% in the test on DU-145 prostate; 96.1% in the test with K-562 leukemia. The growth was 100% in the test with MALME-3M melanoma; 106% in the test with MDA-MB-231 breast; 101% with RXF 393 renal; 93% with SF-268 CNS; 97.1% in the test with SF-295 CNS; 96.1% in the test on SF-539 CNS. Besides, the growth is 87.7% in the test on UACC-257 melanoma and 99.6% with M14 melanoma.
